Assay results published in PubChem BioAssay (NCATS).
Results filed as inconclusive are left out. Active and inactive are the calls of the source. The call rests on the fitted dose curve; in most records, active means well fitted curve in the direction sought with a large enough effect; inconclusive means small, poorly fitted or top-dose-only effect, or effect the other way, or another doubt; inactive means no such curve, though single readings can be large or run the other way.

Test: qHTS Assay for Identification of Small Molecule Agonists for NFkB Signaling Pathway. (AID 624478);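 further: compounds tested together with TNF alpha at its EC50 of 10 pM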
Settings: NFkB pathway reporter cell assay, agonist mode, cells co-stimulated with 10 pM TNF alpha; series mostly up to 46.1 µM
Procedure: The TNF alpha/NFkB signaling pathway was assayed in NFkB-bla cells (Invitrogen), a ME-180 cervical carcinoma line containing a stably integrated beta-lactamase reporter gene controlled by a NFkB response element. This reporter is induced by TNF alpha at 10 pM EC50 and inhibited by the proteosome inhibitor MG-132 at approximately 100 nM IC50. The assay was screened at the EC50 of TNF alpha activation to identify activators of TNF alpha/NFkB signaling
Cells were trypsinized, washed in assay medium (AM, OPTI MEM with 0.5% fetal bovine serum, 0.1 mM nonessential amino acids, 1 mM sodium pyruvate, 10mM HEPES pH 7.3, 100U/ml penicillin, and 100 ug/ml streptomycin) and plated at 1000 cells/5 uL/well into black clear-bottom 1536 well plates. After an overnight incubation at 37 C and 5% CO2, 23 nL of compound were delivered by a pin tool, 1 uL of TNF alpha (10 pM final concentration in AM) was added and plates were incubated at 37 C for 5 hrs. One uL of LiveBLAzerTM detector mix (Invitrogen) was added, the plates incubated at room temperature for 2 hrs, and fluorescence intensity at 460 and 530 nm emission was measured at 405 nm excitation by an Envision (Perkin Elmer).

SMILES | outcome
Cc1[nH]c(=O)c(C#N)cc1-c1ccc2nccn2c1 | inactive
CCc1cncnc1N1CCN(Cc2nc3ccc(C(F)(F)F)cc3[nH]2)CC1 | inactive
N#CC[C@H](C1CCCC1)n1cc(-c2ncnc3[nH]ccc23)cn1 | inactive
COc1nc(-c2ccc3c(c2)OCO3)n(-c2ccc(NC(=O)CSc3ccccc3)cc2)n1 | inactive
O=C(C1CC1)N1CC[C@@H](Cn2c(-c3ccc(-c4ccc5occc5c4)cc3)nc3cnccc32)C1 | inactive
CS(=O)(=O)Oc1ccc2c(NC(N)=O)c(C(=O)c3ccc(Cl)cc3Cl)oc2c1 | inactive
CCOc1ccn(-c2ccc(F)cc2)c(=O)c1C(=O)Nc1ccc(Oc2ccnc(N)c2Cl)c(F)c1 | inactive
Cc1c(CN2CCN(C(=O)C(C)C)CC2)sc2c(N3CCOCC3)nc(-c3cnc(N)nc3)nc12 | inactive
O=C(O)c1ccc(-c2c[nH]c3ccc(-c4ccccc4)cc23)cc1C1CCCC1 | inactive
COc1ccc(C2=N[C@H](c3ccc(Cl)cc3)[C@H](c3ccc(Cl)cc3)N2C(=O)N2CCNC(=O)C2)c(OC(C)C)c1 | inactive
Nc1ncnc2nc(-c3ccc(N4CCOCC4)nc3)cc(-c3cccc(Br)c3)c12 | inactive
CC(C)c1onc(-c2c(Cl)cccc2Cl)c1COc1ccc(/C=C/c2cccc(C(=O)O)c2)c(Cl)c1 | inactive
COc1ccc(-c2oc3cc(OC)ccc3c2C(=O)c2ccc(C#N)cc2)cc1 | inactive
CC1(C)CNc2cc(NC(=O)c3cccnc3NCc3ccncc3)ccc21 | inactive
CC[C@@H](C)[C@H](NC(=O)[C@H](CC1CCCCC1)NC(=O)c1ccno1)C(=O)N1CCC2(CCc3ccccc32)CC1 | inactive
CN(C(=O)c1ccc(F)cc1C(F)(F)F)C1CCN(c2nnc(-c3ccnn3C)c3ccccc23)CC1 | inactive
O=C1CCCC2=C1C(c1[nH]ncc1Cl)N=C(Nc1nc3ccccc3o1)N2 (stereo not given) | inactive
CN(C)c1ccc(C2Nc3ccc4ccccc4c3C3=C2C(=O)CC(C)(C)C3)cc1Br (stereo not given) | inactive
Cc1ccnc(NS(=O)(=O)c2ccc(NC(=O)Nc3ccc(S(=O)(=O)Nc4nccc(C)n4)cc3)cc2)n1 | inactive
CC(C)OC(=O)C1=CN(C(=O)c2ccc(F)c(F)c2)CC(C)(C)c2c1[nH]c1ccccc21 | inactive

SMILES | outcome
C[C@@H]1CN(Cc2ccc(F)cc2)[C@@H](C)CN1C(=O)c1cc2c(C(=O)C(=O)N(C)C)cn(C)c2cc1Cl | inactive
Cc1cc2c(C(C)C)c(O)c(O)c(C=O)c2c(O)c1-c1c(C)cc2c(C(C)C)c(O)c(O)c(C=O)c2c1O | inactive
CCn1c(-c2nonc2N)nc2c(C#CC(C)(C)O)ncc(OC[C@H]3CCCNC3)c21 | inactive
NC(=O)c1ccc(-c2nc(-c3ccc4c(c3)OCCO4)c(-c3ccccn3)[nH]2)cc1 | inactive
CNC(=O)c1ccc(N2C(=S)N(c3ccc(C#N)c(C(F)(F)F)c3)C(=O)C2(C)C)cc1F | inactive
COc1ccc2c3n(c(=NC(=O)c4cccnc4)nc2c1OC)CCN3 | inactive
Cn1cnc2c(F)c(Nc3ccc(Br)cc3Cl)c(C(=O)NOCCO)cc21 | inactive
CCC(C)N(C)C(=O)c1cc2ccccc2c(-c2ccccc2Cl)n1 (stereo not given) | inactive
CN([C@@H](Cc1ccc(OS(=O)(=O)c2cccc3cnccc23)cc1)C(=O)N1CCN(c2ccccc2)CC1)S(=O)(=O)c1cccc2cnccc12 | inactive
Cc1cc(-c2nnc3n2CCCCC3)c(C)n1-c1ccc(F)cc1 | inactive
COc1ccc2nc(S(=O)Cc3ncc(C)c(OC)c3C)[nH]c2c1 (stereo not given) | inactive
CN[C@@H](C)C(=O)N[C@H]1CCCC[C@H]2CC[C@@H](C(=O)N[C@@H](c3ccccc3)c3cn(CCCCc4ccc(CCCCn5cc([C@@H](NC(=O)[C@@H]6CC[C@@H]7CCCC[C@H](NC(=O)[C@H](C)NC)C(=O)N76)c6ccccc6)nn5)cc4)nn3)N2C1=O | inactive
Cc1csc(NC(=O)c2sc3nc4c(c(C(F)(F)F)c3c2N)CCC4)n1 | inactive
S=C(NCc1ccc2c(c1)OCO2)N1CCN(c2ncnc3c2oc2ccccc23)CC1 | inactive
Cc1ccc2c(c1)C(=O)[C@@]1(O)CCN(c3ccccc3)C1=N2 | inactive
CCOc1cc(N2CCC(O)CC2)ccc1Nc1ncc2c(n1)N(C)c1ccccc1C(=O)N2C | inactive
N#Cc1ccc(C(c2ccc(C#N)cc2)n2cncn2)cc1 | inactive
CCN(c1ccccc1)c1cc(NC)[n+](C)c(C)n1 | inactive
CCN(CC)CCCC(C)Nc1nc(C)cc(Nc2ccc3nc(C)cc(N)c3c2)n1 (stereo not given) | inactive
Clc1ccc(Nc2nnc(Cc3ccncc3)c3ccccc23)cc1 | inactive
